Screening results: PubChem, The Scripps Research Institute Molecular Screening Center
Compounds with a hit are over-represented: about 2.4% of the library has one in this group of screens.
CHO-K1 Ca PAM = counter-screen for M1 PAMs: effect in parental CHO-K1 cells. ATP EC20, Fluo-8 calcium fluorescence; 0% at ATP EC20, 100% at ATP max. activation, % at 3 µM. 360,000 compounds, 0.02% hits. AID 602247;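 active = activation above the run cutoff, the mean activation of all test compounds plus 3 SD, cut at about 40% in these data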;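 note: peak over basal fluorescence ratio in a 140 s read after ATP addition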
CHRM1 antagonist = antagonists of human M1 muscarinic receptor | 360,000 compounds, 1.3% hits | inhibition, % at 3 µM | P11229 | CHO-K1 hM1, Fluo-8 calcium fluorescence, ACh EC80 antagonist;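 active = percent inhibition above its own plate's cutoff, namely the mean of that plate's compound wells plus 3 SD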;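 note: peak over basal fluorescence ratio during 140 s after agonist addition; 0% = ACh EC80 plus DMSO and 100% = DMSO alone without agonist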
Target sequence (P11229 whole entry, looked up): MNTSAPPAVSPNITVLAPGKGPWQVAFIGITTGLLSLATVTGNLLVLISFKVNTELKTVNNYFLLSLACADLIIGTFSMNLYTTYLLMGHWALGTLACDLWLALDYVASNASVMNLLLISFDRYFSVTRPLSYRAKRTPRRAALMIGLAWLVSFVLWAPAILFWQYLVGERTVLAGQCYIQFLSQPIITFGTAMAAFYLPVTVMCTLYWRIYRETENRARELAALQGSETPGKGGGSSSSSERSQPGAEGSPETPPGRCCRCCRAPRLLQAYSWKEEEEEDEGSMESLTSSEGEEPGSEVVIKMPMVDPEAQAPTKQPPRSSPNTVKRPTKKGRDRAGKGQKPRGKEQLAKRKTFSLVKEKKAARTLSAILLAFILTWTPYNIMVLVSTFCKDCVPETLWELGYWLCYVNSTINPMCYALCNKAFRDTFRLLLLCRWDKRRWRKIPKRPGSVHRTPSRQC
M1 ag parental = counter-screen for M1 agonists: effect in parental CHO-K1 cells; Fluo-8 calcium fluorescence; scaled to maximal ATP response, vehicle zero; activation, % at 3 µM; 360,000 compounds, 0.48% hits; AID 602248; in the data active = activation above about 15%;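 note: untransfected CHO-K1 host cells lacking M1 receptor as counterscreen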
M1 PAM = human CHRM1 positive allosteric modulation | P11229 | CHO-K1 hM1, Fluo-8 calcium fluorescence, ACh EC20; 0% = ACh EC20, 100% = maximal ACh | activation, % at 3 µM | 360,000 compounds, 0.088% hits | AID 588819; in the data active = activation above about 19%, passing the limit was not always enough
CHRM1 agonist = human M1 muscarinic receptor agonism; CHO-K1 hM1, Fluo-8 calcium fluorescence, agonist mode; 0% DMSO, 100% acetylcholine EC100; AID 588814; P11229; activation, % at 3 µM; 360,000 compounds, 0.33% hits;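 active = activation above the run's mean compound activation plus 3 SD, cut at about 16% in these data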;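 note: peak over basal fluorescence ratio within a 140 s kinetic read after compound addition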
CHO-K1 Ca antag = counter-screen for M1 antagonists: effect in parental CHO-K1 cells; ATP-induced calcium, Fluo-8 fluorescence; inhibition, % at 3 µM; 360,000 compounds, 0.6% hits;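 active = inhibition above a per-plate cutoff, the plate's mean sample inhibition plus 3 SD, cut at about 24% in these data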;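 note: 0% = DMSO plus EC80 ATP and 100% = DMSO alone without ATP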
The depositor's hits bear a star; . = not tested or not shown; + = active, no number.

SMILES | CHO-K1 Ca PAM | CHRM1 antagonist | M1 ag parental | M1 PAM | CHRM1 agonist | CHO-K1 Ca antag
CC(C)c1ccccc1OCCCCN1CCCCC1 | -1 | 64* | 1 | -27 | -8 | -8
CCOC(=O)c1cc(C#N)c(SCC(=O)c2cc(C#N)c(SC)nc2C)nc1C | 2 | 20 | 0 | -8 | -4 | -8
CC(Cc1nnc(SCC(=O)O)n1N)c1ccccc1 (stereo not drawn) | -2 | 2 | 0 | 2 | -5 | -1
OCC1OC(n2cnc3c(SCc4ccccc4)nc(NO)nc32)C(O)C1O (stereo not drawn) | 12 | 71* | 1 | -30 | -9 | -15
COc1ccc(CN(C)C(=O)c2cc(-c3ccccc3)nc3ccc(C)cc23)c(OC)c1 | 12 | 37* | 5 | -17 | -3 | -11
Cc1c(C)n(Cc2ccccc2)c2ncnc(Cl)c12 | -25 | 35* | 9 | -19 | -1 | 19
CCN1CCN(C(=O)C(=O)c2cn(CC(=O)N3CCCC3)c3ccccc23)CC1 | 5 | 4 | 6 | 5 | -4 | -1
Cc1nn(-c2ccccc2)c(C)c1C(=O)OCC(=O)N1c2ccccc2NC(=O)C1(C)C | 8 | 33* | 4 | -9 | 0 | 19
O=C(NCCCn1ccnc1)c1cc(-c2cccnc2)nc2ccc(Br)cc12 | 4 | -1 | 17* | 7 | -6 | -2
Cc1ccc2c(cnn2C(=O)CCC(=O)N2CCCCC2)c1 | 3 | -18 | 0 | 12 | -6 | -6
COc1ccc2nc(-c3ccccc3)cc(C(=O)OCC(=O)N3CC(C)OC(C)C3)c2c1 (stereo not drawn) | 9 | 23 | 3 | -12 | -5 | 2
CCOc1ccccc1OCCCC(=O)N1CCN(S(=O)(=O)c2ccc(Cl)cc2)CC1 | 5 | 9 | 3 | 16 | -5 | -16
CCCCC[C@@H]1[C@@H]2C(=C(OCC)C[C@@H]3C(=O)N(c4ccccc4)C(=O)[C@H]23)[C@H](c2ccccc2)N1S(=O)(=O)c1ccc(C)cc1 | -1 | -5 | 0 | 5 | 5 | 25*
COc1ccc(NC(=O)CSc2nnc(-c3ccncc3)n2C)cc1 | 0 | -2 | 0 | 0 | -6 | -2
Cc1ccc(NC(=O)C2CCN(S(=O)(=O)c3ccc4c(c3)NC(=O)C(C)S4)CC2)cc1C (stereo not drawn) | -18 | 36 | 10 | -12 | 0 | 19
CCC1(c2ccc(F)cc2)NC(=O)N(CC(=O)N2CCc3ccccc32)C1=O (stereo not drawn) | -16 | 9 | 6 | -7 | 24* | 17
O=C1NC2(c3ccccc3)NC(=O)NC2(c2ccccc2)N1 (stereo not drawn) | 25 | -6 | 1 | 2 | -4 | 4
COCOc1cccc(CN2CCC2(C)C(=O)Nc2ccc3c(c2)OCO3)c1 (stereo not drawn) | 30 | 3 | 2 | 3 | -1 | -14
O=C1c2ccccc2-c2onc3ccc(N4CCCC4)c1c23 | -14 | 20 | 3 | -6 | 4 | 9
CC1(c2ccccc2)NC(=O)N(CC(=O)N2CCN(S(=O)(=O)c3cccs3)CC2)C1=O (stereo not drawn) | 15 | -7 | 1 | 7 | -3 | -5
COc1ccc(NC(=O)CSc2nnc(-c3ccoc3C)n2CC2CCCO2)cc1 (stereo not drawn) | 4 | 27* | 0 | 1 | 0 | -4
CN1C(=O)/C(=C/c2ccc(OCc3ccc(F)cc3)cc2)N(C)C1=S | 19 | -13 | 1 | 7 | -3 | -12
CC(=O)c1cccc(CN2CCCC(C(=O)c3ccc4c(c3)OCO4)C2)c1 (stereo not drawn) | 9 | 72* | 2 | -26 | -10 | -8
C#CCOCCOCCOCCNc1nc(N2CCOCC2)nc(N2CCN(C(=O)CCCCCCCCCCNC(=O)[C@@H](CCC(=O)O)n3cc(CCCCCN)nn3)CC2)n1 | -10 | 9 | 0 | 8 | -1 | 8
O=C(O)c1ccc(NC2(C(=O)O)CCCC2)cc1 | 11 | -9 | 0 | 5 | 6 | -19
SMILES | CHO-K1 Ca PAM | CHRM1 antagonist | M1 ag parental | M1 PAM | CHRM1 agonist | CHO-K1 Ca antag
CC(C)c1ccc(Nc2n[nH]c(=S)s2)cc1 | -5 | 7 | 1 | -2 | -2 | 28*
CCN(CC)CCNC(=O)c1ccc(Cl)c(S(=O)(=O)Nc2ccc(Cl)cc2)c1 | 18 | -3 | 1 | 0 | -7 | -13
O=C(COC(=O)c1ccc2c(c1)OCCO2)NCCc1ccccc1 | -14 | -4 | 0 | 1 | -8 | -9
CCN(CC)S(=O)(=O)c1ccc(C(=O)OCn2nnc3ccccc3c2=O)cc1 | 2 | + | 11 | -15 | -2 | 8
C[C@@H]1OC(C2CCCCC2)N(C)[C@H]2C[C@H]3c4[nH]c5ccccc5c4CCN3C[C@@H]12 (stereo partly drawn) | -8 | 23 | 0 | -17 | -11 | 24*
OCc1ccccc1OCCCN1CCC(Cc2ccccc2)CC1 | -16 | 33* | 0 | -20 | -9 | 4
Cc1ccc(NS(=O)(=O)c2ccc3c(c2)n(C)c(=O)n3C)c(C)c1 | 25 | -10 | 18* | 7 | 0 | 0
C#CCNC(=O)C[C@@H]1C[C@@]2(C(=O)OC)CCCCC=C2N(CCCCCCCC)C1=O | -6 | . | 0 | . | . | -7
O=C1NC(=S)NC1=Cc1ccccc1O | -17 | 5 | 17* | -8 | 19* | 23
NC(=O)NC(CC(=O)NNC(=O)c1ccccn1)c1ccccc1Cl (stereo not drawn) | 19 | -4 | 1 | 7 | -2 | 8
CC1CN(C(=O)c2ccccc2OCc2ccc(Cl)cc2Cl)CC(C)O1 (stereo not drawn) | 7 | 7 | 0 | -13 | -9 | -12
CCOC(=O)N1CCN(CC(O)COc2ccccc2C(C)C)CC1 (stereo not drawn) | -1 | -2 | 0 | -5 | 20* | 5
CCN(CC)C(=S)Nc1ccc(Cl)c(Cl)c1 | 20 | -8 | 1 | 9 | -8 | -7
CCN(CCO)C(=O)C(c1ccccc1)c1ccccc1 | 13 | -2 | 0 | 10 | -3 | -5
C[C@H](CO)N1C[C@H](C)[C@@H](CN(C)S(=O)(=O)c2cccs2)Oc2ccc(NC(=O)NC3CCCCC3)cc2C1=O | 13 | 44* | 0 | -33 | -11 | -8
Cc1cc(OCC(O)CN2CCc3ccccc3C2)cc(C(C)C)c1 (stereo not drawn) | -9 | 32* | 2 | -28 | -6 | 4
S=C(NCCN(C1CCCCC1)C1CCCC1)Nc1cccc(Cl)c1 | 12 | 21 | 3 | -12 | -6 | 6
O=C(NC(c1ccc(-c2ccccc2)cc1)c1cnccn1)C1CCN(CCN2C(=O)c3ccccc3C2=O)CC1 (stereo not drawn) | -14 | 21 | 0 | -12 | -4 | 30*
